According to PubChem BioAssay AID2391 (Southern Research Specialized Biocontainment Screening …, 2010):
Hit rate of the full screen: of about 310,000 compounds, about 410 (0.13%) were called active. Roughly 2% stayed inconclusive and do not appear here. The rule behind the calls is not given here. Not all results are given here. Potency and affinity values are given separately.

Test: RSV antiviral activity via CPE protection, HEp-2 cells, primary 10 µM value included (AID 2391)
Conditions: RSV-induced CPE inhibition, at 10 µM, active compounds read high

CPE inhibition, inactive:
Cc1sc2ncnc(N3CCC(C(=O)Nc4ccc(Br)cc4Br)CC3)c2c1C 10.1%
CCOC(=O)c1cc(-c2ccccc2)n(Cc2cc(CC)no2)n1 2.08%
Cc1ccc(-n2nc3c(c2NC(=O)c2ccco2)CS(=O)(=O)C3)cc1 1.04%
Cc1ccc(S(=O)(=O)Nc2ccncc2)c(C)c1N(C)S(=O)(=O)c1ccc(Cl)cc1 3.66%
CCOC(=O)c1c(C)nc2c(c1-c1cc(OC)ccc1OC)C(=O)c1ccccc1-2 0.88%
CN(C)[C@@H]1CCC[C@@H]1OC(=O)C(c1ccccc1)c1ccccc1 1.33%
COc1ccc(C(=O)NCc2nnc(SCC(=O)Nc3cc(C)on3)o2)cc1OC 0.22%
Cc1ccccc1-c1cc2nc(C)c(C)c(=O)n2[nH]1 2.53%
Cc1cccnc1NC1CCCCC1 0.99%
COc1ccc(NC(=O)COc2ccccc2C(=O)NCC(c2ccccc2)N(C)C)cc1Cl (centres undefined) 0.1%
O=C(/C=C/c1c(Cl)cccc1Cl)Nc1ccncc1 15.2%
CN(C)c1ccc(NC(=O)/C=C/c2ccccc2Cl)cc1 4.05%
CCCCNCc1cc(Br)c(OCC(=O)N2CCOCC2)c(OC)c1 0.24%
O=C(O)Cc1ccc(NC(=O)c2ccc3c(c2)C(=O)N(Cc2ccco2)C3=O)cc1 1.76%
O=C(Nc1ccc2c(c1)CCC2)C1CCCN(c2ncccn2)C1 (centres undefined) -1.9%
Cc1cccc(-c2nc(CSCC(=O)N3CCN(Cc4ccc5c(c4)OCO5)CC3)c(C)o2)c1 4.52%
O=C1CC(SC(=NCc2ccc3c(c2)OCO3)Nc2ccccc2)C(=O)N1c1ccccc1 (centres undefined) 3.83%
CCOc1ccc(NC(=NCc2ccc3c(c2)OCO3)SC2CC(=O)N(c3ccccc3)C2=O)cc1 (centres undefined) 1.98%
O=C(O)c1ccc(N2C(=O)CC(SC(=NCc3ccc4c(c3)OCO4)Nc3ccccc3)C2=O)cc1 (centres undefined) 5.3%
CCOc1ccc(NC(=NCc2ccc3c(c2)OCO3)SC2CC(=O)N(c3ccc(OCC)cc3)C2=O)cc1 (centres undefined) 2.56%
COc1ccc(CN2C(=O)c3cccnc3C2=O)cc1S(=O)(=O)N(C)c1cccc(C)c1 1.8%
O=C(Nc1ccc(Cn2cccn2)cc1)c1ccc(COc2cccc(Br)c2)cc1 -0.58%
Cc1ccc(C(=O)NCC2CCCN2S(=O)(=O)c2cccs2)cc1C (centres undefined) 1.81%
Cc1ccc(-c2nc3cc(NC(=O)C(C)C)ccc3o2)cc1 4.38%
CCCC(=O)Nc1ccc(-c2nc3cc(C)ccc3o2)cc1 40.7%
CCC(C)c1ccc2oc(-c3ccc(NC(=O)c4ncn[nH]4)cc3)nc2c1 (centres undefined) 9.89%
CCCC(=O)Nc1cccc(-c2nc3cc(C)c(C)cc3o2)c1 1.54%
Cc1ccc(-c2nc3cc(NC(=O)C(C)C)ccc3o2)cc1C 14.6%
CCC(C)NCC(=O)Nc1ccc(-c2nc3cc(NC(=O)CNC(C)CC)ccc3o2)cc1 (centres undefined) 1.28%
